Results on 5 compounds are retold here after PubChem BioAssay.

Active and inactive are the calls of the source. Unless noted, no rule for the calls is given here.

The nature of assay [1]: anti-His antibody binders, primary screen, artefact control for SMM control protein annotation, biochemical, small-molecule microarray, 635 nm fluorescence (AID 1128).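 Also: score merges feature fluorescence with signal-to-noise for each printed compound spot.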 The settings on record: anti-His Alexa647 antibody binding, higher = more signal.
Assay [2] relates to Human papillomavirus type 1a E7 protein (residues 1-88). In words: HPV1a E7 small-molecule binders, primary screen, biochemical, small-molecule microarray, residues 1-88, 635 nm (AID 1129). The note with it: small-molecule microarray binding, fluorescence 635 nm; higher = more signal.
Assay [3] has as its target Focal adhesion kinase 1 (Homo sapiens) (UniProt Q05397). Description: small-molecule microarray binders of FAK, primary screen, biochemical, 635/667 nm fluorescence, BSA, DTT (AID 1130).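 Also: composite of spot emission at 667 nm and signal to noise over triplicate slides.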 The note with it: PTK2 binding, 635 nm fluorescence, higher = more signal.
For assay [4], the system named is Fibrinogen (Alexa647-labelled). In words: fibrinogen binders on compound microarrays, profiling panel, artefact control for SMM control-protein annotation, biochemical, small-molecule microarray, 635/667 nm fluorescence (AID 1131).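 Also: z-score merges 667 nm fluorescence with per-spot signal-to-noise over triplicate slides.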 The note with it: fibrinogen-A647 binding fluorescence, higher = more signal.
In assay [5] the target is Follistatin (Homo sapiens) (UniProt P19883). Description: follistatin binders on small-molecule microarrays, primary screen, biochemical, small-molecule microarray, 635/667 nm fluorescence (AID 1132). The settings on record: FST binding, 635 nm fluorescence, higher = more signal.
Follistatin (Homo sapiens), sequence (P19883 whole entry, looked up): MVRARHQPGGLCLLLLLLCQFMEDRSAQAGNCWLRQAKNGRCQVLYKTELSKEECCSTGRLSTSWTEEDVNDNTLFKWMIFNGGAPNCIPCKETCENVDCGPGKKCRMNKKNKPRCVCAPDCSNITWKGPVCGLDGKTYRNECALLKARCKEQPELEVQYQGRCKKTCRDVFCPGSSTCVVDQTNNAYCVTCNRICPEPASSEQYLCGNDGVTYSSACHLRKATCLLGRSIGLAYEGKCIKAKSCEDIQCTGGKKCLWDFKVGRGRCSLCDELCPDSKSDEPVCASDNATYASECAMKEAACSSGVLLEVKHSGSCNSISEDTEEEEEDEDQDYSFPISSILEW
The target in assay [6] is Fibroblast growth factor 2 (Homo sapiens) (UniProt P09038). In words: FGF2 binders on small-molecule microarrays, primary screen, biochemical, small-molecule microarray, 635/667 nm fluorescence (AID 1133). The note with it: small-molecule microarray binding, FGF2, fluorescence 635/667; higher = more signal.
Fibroblast growth factor 2 (Homo sapiens), sequence (P09038 whole entry, looked up): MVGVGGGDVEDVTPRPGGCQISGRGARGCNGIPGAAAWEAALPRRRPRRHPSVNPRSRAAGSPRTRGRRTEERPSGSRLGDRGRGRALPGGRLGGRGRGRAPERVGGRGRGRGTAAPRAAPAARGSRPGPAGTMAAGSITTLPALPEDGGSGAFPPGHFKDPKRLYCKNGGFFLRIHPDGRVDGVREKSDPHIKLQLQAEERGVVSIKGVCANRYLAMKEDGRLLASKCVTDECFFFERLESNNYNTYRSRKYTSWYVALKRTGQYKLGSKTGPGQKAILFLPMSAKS
Assay [7] can be described thus: mitochondrial membrane potential change in A549 cells, profiling panel, cell-based, JC-1 fluorescence, basal, 24 h, 100 nL (AID 1138).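 Also: A549 lung adenocarcinoma cells under basal conditions with no added stimulus; test concentration not given here.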 The note with it: higher = more signal.
The next assay deals with Lefty1. In words: Lefty1 binders on small-molecule microarrays, primary screen, biochemical, small-molecule microarray, 635/667 nm fluorescence (AID 1139). The note with it: small-molecule microarray binding, fluorescence 635/667; higher = more signal.
Assay [8] has as its system wheat germ agglutinin (Triticum aestivum), Alexa647-labelled. In words: wheat germ agglutinin binders on compound microarrays, profiling panel, artefact control for SMM control-protein annotation, biochemical, small-molecule microarray, 635/667 nm fluorescence (AID 1140).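 Also: score merges 667 nm feature emission with signal to noise over triplicate slides.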 The settings on record: WGA-A647 binding, 635 nm fluorescence, higher = more signal.
For assay [9], the target named is Luciferin 4-monooxygenase (Photinus pyralis) (UniProt P08659). In words: firefly luciferase enzyme inhibitors, primary screen, biochemical, luminescence, purified enzyme, 2006 set (AID 1141).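 Also: cell-free assay with purified firefly luciferase at 100 ng per well in PBS; test concentration not given here.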 The settings on record: SteadyGlo luminescence, 30 min, higher = more signal, called active from +8 up or from −8 down.
Luciferin 4-monooxygenase (Photinus pyralis), sequence (P08659 whole entry, looked up): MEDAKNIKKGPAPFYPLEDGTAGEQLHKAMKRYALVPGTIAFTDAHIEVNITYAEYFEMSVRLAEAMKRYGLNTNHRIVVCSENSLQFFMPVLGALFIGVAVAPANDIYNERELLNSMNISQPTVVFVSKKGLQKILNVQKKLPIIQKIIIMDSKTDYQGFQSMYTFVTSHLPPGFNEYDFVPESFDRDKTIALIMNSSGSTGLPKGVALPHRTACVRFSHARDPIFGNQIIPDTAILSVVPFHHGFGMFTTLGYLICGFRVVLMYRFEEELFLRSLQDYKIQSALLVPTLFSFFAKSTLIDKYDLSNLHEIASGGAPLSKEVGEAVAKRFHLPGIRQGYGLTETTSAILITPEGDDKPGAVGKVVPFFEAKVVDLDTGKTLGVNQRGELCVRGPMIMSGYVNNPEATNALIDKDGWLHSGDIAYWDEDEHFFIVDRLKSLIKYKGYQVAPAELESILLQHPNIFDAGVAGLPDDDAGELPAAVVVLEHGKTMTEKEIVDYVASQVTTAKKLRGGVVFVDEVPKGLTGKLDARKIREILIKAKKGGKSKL
The subject of assay [10] is Wnt5a (protein binding on small-molecule microarray). In words: Wnt5a binders on small-molecule microarray, primary screen, biophysical, 635/667 nm fluorescence (AID 1142).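 Also: fluorescence read at 667 nm with signal to noise per printed feature.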 The settings on record: 635 nm fluorescence, higher = more signal.
Assay [11] in a line: cell viability in Huh7 cells, primary screen, cytotoxicity control for HCV replication inhibitor project, CellTiter-Glo luminescence, basal, 48 h (AID 1143).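 Also: Huh7 hepatoma cells carrying a hepatitis C replication reporter with no stimulus; test concentration not given here.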 The settings on record: Huh7 HCV replicon, higher = more signal, called active from +8 up or from −8 down. In general terms: ATP-based viability assays read luminescence as a measure of living cells.
The nature of assay [12]: P. aeruginosa biofilm formation inhibitors, primary screen, PAO1 strain, BacTiter-Glo luminescence, LB-PBS (AID 1144). The settings on record: 12 h, higher = more signal.
A short description of assay [13]: CREB reporter modulators without forskolin, primary screen, cell-based, PC12, CRE-LacZ reporter, unstimulated (AID 1145). The note with it: no forskolin, luminescence, 4.5 h, higher = more signal, called active from +8 up or from −8 down.
Assay [14] can be described thus: CREB reporter modulators under forskolin, primary screen, cell-based, PC12, CRE-LacZ reporter, forskolin-stimulated (AID 1146).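 Also: PC12 cells with 6xCRE LacZ reporter stimulated by forskolin 10 µM; beta-galactosidase reporter signal reflecting CREB driven transcription.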 The settings on record: luminescence, 4.5 h, higher = more signal, called active from +8 up or from −8 down.
Assay [15] addresses Streptavidin (Streptomyces avidinii) (UniProt P22629). Description: streptavidin binders on small-molecule microarray, primary screen, artefact control for SMM compound annotation, biophysical, 635/667 nm fluorescence (AID 1147).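 Also: signal reflects streptavidin binding to arrayed compounds as a control protein.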 The settings on record: streptavidin binding, higher = more signal.
Assay [16] in a line: small-molecule binders of probe aInhba, primary screen, biochemical, small-molecule microarray, 635/667 nm fluorescence (AID 1148).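 Also: score merges 667nm spot fluorescence with signal-to-noise for antibody binding to printed compounds.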 The settings on record: higher = more signal.
Assay [17] concerns the target Torsin-1A (Homo sapiens) (UniProt O14656). In words: torsin A binders from cell lysate, primary screen, small-molecule microarray, wild-type, 635/667 nm (AID 1149). The note with it: COS7 hTOR1A-WT lysate, 635 nm fluorescence, higher = more signal.
Assay [18] shares this target. In words: small-molecule binders of mutant TOR1A in lysate, primary screen, cell lysate, small-molecule microarray, COS7 lysate, 635/667 nm fluorescence (AID 1150).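 Also: score pools 667 nm emission and signal to noise measuring lysate protein binding.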 The note with it: COS7 hTOR1A mutant lysate, 635 nm fluorescence, higher = more signal.
Assay [19] deals with Sonic hedgehog protein (Shh). In words: small-molecule binders of Shh protein, primary screen, biochemical, small-molecule microarray, 635/667 nm fluorescence (AID 1151).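 Also: Shh protein binding to compounds spotted on small-molecule microarray slides; score combines spot fluorescence intensity with signal-to-noise across triplicate slides.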 The settings on record: small-molecule microarray binding, 635 nm fluorescence; higher = more signal.

Focal adhesion kinase 1 (Homo sapiens), sequence (Q05397 whole entry, looked up): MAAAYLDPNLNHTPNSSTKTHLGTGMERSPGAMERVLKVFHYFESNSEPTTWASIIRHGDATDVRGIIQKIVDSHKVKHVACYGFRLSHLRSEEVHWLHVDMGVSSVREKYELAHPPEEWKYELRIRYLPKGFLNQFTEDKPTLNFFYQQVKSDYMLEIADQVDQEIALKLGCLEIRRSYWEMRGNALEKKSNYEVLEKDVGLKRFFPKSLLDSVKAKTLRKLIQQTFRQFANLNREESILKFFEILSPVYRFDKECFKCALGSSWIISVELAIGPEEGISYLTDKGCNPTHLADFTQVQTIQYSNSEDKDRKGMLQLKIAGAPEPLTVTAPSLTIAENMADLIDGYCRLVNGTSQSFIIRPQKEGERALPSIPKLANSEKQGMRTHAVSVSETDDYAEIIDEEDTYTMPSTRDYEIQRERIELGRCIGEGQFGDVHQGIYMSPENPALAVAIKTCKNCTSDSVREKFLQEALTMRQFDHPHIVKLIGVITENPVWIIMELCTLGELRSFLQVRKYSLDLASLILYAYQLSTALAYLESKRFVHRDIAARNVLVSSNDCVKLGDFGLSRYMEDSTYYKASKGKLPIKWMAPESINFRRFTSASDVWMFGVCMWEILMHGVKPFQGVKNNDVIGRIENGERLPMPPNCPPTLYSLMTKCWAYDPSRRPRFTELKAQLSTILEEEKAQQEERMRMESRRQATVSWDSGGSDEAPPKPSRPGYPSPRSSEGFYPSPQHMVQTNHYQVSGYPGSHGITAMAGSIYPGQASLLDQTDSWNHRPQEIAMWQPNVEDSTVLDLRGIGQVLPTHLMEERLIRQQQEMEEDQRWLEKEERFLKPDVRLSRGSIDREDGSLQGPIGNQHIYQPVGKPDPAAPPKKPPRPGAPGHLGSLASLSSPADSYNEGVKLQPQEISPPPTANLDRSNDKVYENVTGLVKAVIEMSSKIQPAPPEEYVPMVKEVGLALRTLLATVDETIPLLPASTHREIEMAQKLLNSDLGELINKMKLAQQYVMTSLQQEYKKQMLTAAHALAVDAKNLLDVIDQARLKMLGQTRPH
Streptavidin (Streptomyces avidinii), sequence (P22629 whole entry, looked up): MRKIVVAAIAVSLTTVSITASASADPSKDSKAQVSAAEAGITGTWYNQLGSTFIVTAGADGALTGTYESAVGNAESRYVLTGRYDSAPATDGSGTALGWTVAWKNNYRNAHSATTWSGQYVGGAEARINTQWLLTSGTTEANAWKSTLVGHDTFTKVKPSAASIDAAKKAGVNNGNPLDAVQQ
Torsin-1A (Homo sapiens), sequence (O14656 whole entry, looked up): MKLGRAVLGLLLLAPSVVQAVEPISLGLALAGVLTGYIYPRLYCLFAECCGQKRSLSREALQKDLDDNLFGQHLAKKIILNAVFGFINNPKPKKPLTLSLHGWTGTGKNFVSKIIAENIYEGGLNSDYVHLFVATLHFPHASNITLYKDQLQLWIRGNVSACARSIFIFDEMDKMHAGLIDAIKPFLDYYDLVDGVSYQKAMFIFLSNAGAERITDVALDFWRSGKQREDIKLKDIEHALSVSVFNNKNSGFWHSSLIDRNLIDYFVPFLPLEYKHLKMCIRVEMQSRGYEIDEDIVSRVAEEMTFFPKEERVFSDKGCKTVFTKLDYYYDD

As for `C=C(/C(=C/C[C@@H](OC(=O)c1ccncc1)c1ccccc1OCCO)c1cnc2ccccc2c1)C(C)C`, the composite z-score in [1] was 1.18; in assay [2], 0.896; in [3], 0.204; in [4], 0.963; in assay [5], 1.45; in assay [6], 1.87. The composite z-score in the assay with Lefty1 was 1.65; in [8], 0.869; in assay [10] it was 0.816; in [15] it was 1.67; in assay [16] it was 0.421; with Torsin-1A (Homo sapiens) [17], 0.799. Besides, the composite z-score with Torsin-1A (Homo sapiens) [18] is -0.0593; in assay [19], 2.22. For the same compound, the z-score in assay [7] is 0.494; in assay [9], -1.08 (inactive); in assay [11], -8.34 (active); in assay [12] it was 0.556 (inactive); in [13], 15.6 (active); in [14] it was -0.0321 (inactive).
Turning to `Cc1ccccc1C(O)C1C=CC2C(=O)N(C)C(=O)C2N1Nc1ccc([N+](=O)[O-])cc1[N+](=O)[O-]` (stereo not given), the composite z-score in assay [1] is 0.509; in assay [2], 1.27; in assay [3] it was 0.646; in assay [4] it was 1.02; in assay [5], 0.674; in [6], -0.38. Besides, the composite z-score in the assay with Lefty1 is -0.167; in [8], 0.913; in assay [10], 0.483; in assay [15], 1.04; in assay [16], 0.138; with Torsin-1A (Homo sapiens) [17] it was -0.0091. Also, the composite z-score with Torsin-1A (Homo sapiens) [18] is 0.94; in [19] it was -0.457. For the same compound, the z-score in [7] was 0.668; in [9] it was 0.147 (inactive); in assay [11], -0.157 (inactive); in assay [12], 0.262 (inactive); in assay [13] it was 0.443 (inactive); in assay [14], 0.57 (inactive).
Regarding `C[C@H]1NC(=O)C([C@@H](C)OCc2ccccc2)NC(=O)[C@@]23C(=O)N[C@@H](Cc4ccccc4)C2[C@H](C)[C@@]2(C)O[C@H]2C3/C=C/CC/C=C/CNC1=O` (stereo not given in full), the composite z-score in assay [1] is -0.342; in [2] it was -0.413; in assay [3], -0.305; in assay [4] it was 0.42; in assay [5], 0.607; in assay [6], 0.588. In addition, the composite z-score in the assay on Lefty1 is 0.331; in assay [8] it was 0.384; in [10], -0.108; in [15] it was -0.0311; in [16] it was -0.122; with Torsin-1A (Homo sapiens) [17] it was -0.0252. In addition, the composite z-score with Torsin-1A (Homo sapiens) [18] stood at 0.212; in assay [19] it was 0.778. The z-score is -0.198 in assay [7]; -0.749 (inactive) in assay [9]; -1.24 (inactive) in assay [11]; 1.27 (inactive) in assay [12]; 4.21 (inactive) in [13]; -1.16 (inactive) in assay [14].
Take `CN(C)CCCC[C@@H]1NC(=O)[C@H]2C[C@@H](C(=O)NCCCCCCNC(=O)CS)[C@@H](c3ccc(O)cc3)N2C1=O`: the composite z-score in [1] was 0.135; in assay [2], 0.0218; in assay [3], 1.05; in [4], -0.934; in [5] it was 1.32; in assay [6] it was 0.804. Moreover, the composite z-score is 0.628 with Lefty1; -0.149 in assay [8]; -0.261 in assay [10]; -1.05 in assay [15]; -0.224 in assay [16]; 1.13 in the assay with Torsin-1A (Homo sapiens) [17]. Besides, the values for the composite z-score (in the assay with Torsin-1A (Homo sapiens) [18]; in assay [19]) were 0.753 and 1.92, respectively. The z-score in [7] is -0.685; in assay [9] it was 0.78 (inactive); in [11] it was -0.898 (inactive); in assay [12], -0.113 (inactive); in assay [13], -1.21 (inactive); in assay [14] it was -0.887 (inactive).
With `COc1ccccc1CN1C(=O)c2ccccc2[C@@]2(Cc3ccccc3N(C3CC3)C2=O)[C@@H]1c1ccc(CO)cc1`, the composite z-score in [1] is 0.131; in assay [2], -1.12; in assay [3] it was -0.175; in [4] it was -0.248; in assay [5], 0.253; in assay [6] it was -1.17. The composite z-score in the assay on Lefty1 was -0.154; in assay [8], -0.0487; in assay [10] it was -0.507; in [15], -0.189; in [16], -0.125; with Torsin-1A (Homo sapiens) [17], -1.68. Besides, the figures for the composite z-score (with Torsin-1A (Homo sapiens) [18]; in [19]) were -0.821 and -0.27, respectively. The z-score was 0.111 in assay [7]; -0.379 (inactive) in assay [9]; -0.0976 (inactive) in [11]; 1.13 (inactive) in [12]; 0.622 (inactive) in assay [13]; -0.148 (inactive) in [14].
